Test results: PubChem BioAssay
Calls of active or inactive are those of the source.

Experiments:
[1] = test system: Plasmodium falciparum Sir2 (PF13_0152, Sir2A); experiment: pfSir2 binders on small-molecule microarrays, primary screen, biochemical, small-molecule microarray, 635 nm fluorescence (AID 1098); conditions: small-molecule microarray binding, fluorescence 635 nm; higher = more signal;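 further: score merges spot fluorescence intensity with its signal-to-noise ratio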
[2] = small-molecule microarray binders of probe aDKK1, primary screen, biochemical, biotinylated probe, 635/667 nm fluorescence (AID 1099); conditions: higher = more signal;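 further: score merges 667nm spot fluorescence with signal to noise across triplicate slides; reference of the scale not given here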
[3] = small-molecule microarray binders of probe aCHRDL2, primary screen, biochemical, biotinylated probe, 635/667 nm fluorescence (AID 1100); conditions: higher = more signal
[4] = splicing luciferase reporter signal modulators, primary screen, spliceosome inhibition project, cell-based, HEK293, splice +/- reporter (AID 1101); conditions: luminescence, 24 h, higher = more signal, called active from +8 up or from −8 down;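 further: HEK293 cells carrying a splicing-competent luciferase reporter gene; test concentration not given here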
[5] = target: Fibroblast growth factor 10 (Homo sapiens) (UniProt O15520); experiment: FGF10 binders on small-molecule microarrays, primary screen, biochemical, small-molecule microarray, 635 nm fluorescence (AID 1102); conditions: FGF10 binding, fluorescence 635 nm, higher = more signal
[6] = test system: glycogen synthase kinase-3 (GSK3A per assay name; protocol says GSK3B); experiment: GSK3 binders on small-molecule microarrays, primary screen, biochemical, small-molecule microarray, 635 nm fluorescence, GSK3A (AID 1103); conditions: small-molecule microarray binding, fluorescence 635 nm; higher = more signal; further: the record names both GSK3A and GSK3B
[7] = target: Epidermal growth factor receptor (Homo sapiens) (UniProt P00533); experiment: EGFR binders on small-molecule microarrays, primary screen, biochemical, small-molecule microarray, 635 nm fluorescence (AID 1104); conditions: EGFR binding, higher = more signal;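 further: score merges 667 nm emission intensity with spot signal to noise over triplicate slides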
[8] = target: Follistatin-related protein 3 (Homo sapiens) (UniProt O95633); experiment: FSTL3 binders on small-molecule microarrays, primary screen, biochemical, small-molecule microarray, 635 nm fluorescence (AID 1105); conditions: FSTL3 binding, higher = more signal;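 further: score merges emission near 667 nm and signal to noise per printed spot across three slides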
[9] = target: Dickkopf-related protein 1 (Homo sapiens) (UniProt O94907); experiment: DKK1 binders on small-molecule microarrays, primary screen, biochemical, small-molecule microarray, 635 nm fluorescence scan (AID 1106); conditions: DKK1 binding, higher = more signal;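 further: score merges emission near 667 nm with signal to noise over three replicate slides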
[10] = test system: Inhibin beta A chain (activin A); experiment: INHBA (activin A) binders on microarrays, primary screen, biochemical, small-molecule microarray, 635 nm fluorescence scan (AID 1107); conditions: small-molecule microarray binding, higher = more signal;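 further: mouse activin A protein probed at 4.33 µg/mL on printed slides; score merges bound-protein fluorescence near 667 nm with spot signal-to-noise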

Chain of Epidermal growth factor receptor (Homo sapiens) (P00533 whole entry, looked up): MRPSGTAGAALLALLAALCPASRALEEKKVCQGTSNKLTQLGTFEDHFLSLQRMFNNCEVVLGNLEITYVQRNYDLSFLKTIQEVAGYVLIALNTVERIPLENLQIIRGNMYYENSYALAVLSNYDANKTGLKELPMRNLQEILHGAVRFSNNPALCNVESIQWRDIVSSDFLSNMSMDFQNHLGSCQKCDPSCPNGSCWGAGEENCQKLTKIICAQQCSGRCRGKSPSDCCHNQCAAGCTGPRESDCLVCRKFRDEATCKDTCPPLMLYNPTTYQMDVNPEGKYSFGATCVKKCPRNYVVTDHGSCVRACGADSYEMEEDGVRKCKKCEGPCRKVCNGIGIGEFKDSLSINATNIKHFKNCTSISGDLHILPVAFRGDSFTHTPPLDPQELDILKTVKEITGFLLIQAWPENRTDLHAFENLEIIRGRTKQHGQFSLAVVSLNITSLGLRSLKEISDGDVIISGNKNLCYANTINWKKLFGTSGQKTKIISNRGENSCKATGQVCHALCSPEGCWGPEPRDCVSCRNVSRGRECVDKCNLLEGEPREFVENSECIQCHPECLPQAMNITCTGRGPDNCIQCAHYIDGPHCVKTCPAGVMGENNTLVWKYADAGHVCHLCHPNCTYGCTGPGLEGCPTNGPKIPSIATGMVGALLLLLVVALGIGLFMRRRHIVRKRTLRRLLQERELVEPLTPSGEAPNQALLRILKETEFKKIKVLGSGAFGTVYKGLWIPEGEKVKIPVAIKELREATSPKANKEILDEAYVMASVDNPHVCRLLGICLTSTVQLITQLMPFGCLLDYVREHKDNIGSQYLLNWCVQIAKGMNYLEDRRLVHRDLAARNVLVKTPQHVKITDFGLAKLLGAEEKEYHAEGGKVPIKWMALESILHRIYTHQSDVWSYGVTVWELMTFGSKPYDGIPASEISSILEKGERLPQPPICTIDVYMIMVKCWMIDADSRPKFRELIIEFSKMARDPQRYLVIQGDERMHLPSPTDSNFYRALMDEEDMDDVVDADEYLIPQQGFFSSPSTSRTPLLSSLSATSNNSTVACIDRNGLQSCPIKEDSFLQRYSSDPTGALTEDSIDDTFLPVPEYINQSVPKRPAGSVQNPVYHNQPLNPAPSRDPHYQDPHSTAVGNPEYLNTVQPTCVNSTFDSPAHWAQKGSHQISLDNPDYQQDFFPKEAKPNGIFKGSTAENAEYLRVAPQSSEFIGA
Chain of Dickkopf-related protein 1 (Homo sapiens) (O94907 whole entry, looked up): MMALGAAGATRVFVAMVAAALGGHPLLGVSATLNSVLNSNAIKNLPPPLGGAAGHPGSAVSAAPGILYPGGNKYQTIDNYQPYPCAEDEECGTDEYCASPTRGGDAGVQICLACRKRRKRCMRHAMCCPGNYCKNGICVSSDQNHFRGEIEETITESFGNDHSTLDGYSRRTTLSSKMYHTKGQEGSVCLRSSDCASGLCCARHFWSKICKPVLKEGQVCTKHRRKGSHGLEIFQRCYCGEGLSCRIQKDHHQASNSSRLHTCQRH
Chain of Fibroblast growth factor 10 (Homo sapiens) (O15520 whole entry, looked up): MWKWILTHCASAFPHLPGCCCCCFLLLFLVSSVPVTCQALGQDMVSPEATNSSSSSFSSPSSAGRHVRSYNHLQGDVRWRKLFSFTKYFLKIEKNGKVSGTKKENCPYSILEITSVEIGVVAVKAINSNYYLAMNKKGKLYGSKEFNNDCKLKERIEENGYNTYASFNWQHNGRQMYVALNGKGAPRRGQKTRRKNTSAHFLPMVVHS
Chain of Follistatin-related protein 3 (Homo sapiens) (O95633 whole entry, looked up): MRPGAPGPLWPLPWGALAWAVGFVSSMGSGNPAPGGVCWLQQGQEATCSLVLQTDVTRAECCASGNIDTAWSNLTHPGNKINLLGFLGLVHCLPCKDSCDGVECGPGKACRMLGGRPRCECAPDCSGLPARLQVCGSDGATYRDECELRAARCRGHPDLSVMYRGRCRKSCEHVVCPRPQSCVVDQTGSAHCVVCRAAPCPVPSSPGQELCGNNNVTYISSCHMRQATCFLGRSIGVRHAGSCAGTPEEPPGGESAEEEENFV

SMILES	composite z-score [1]	composite z-score [2]	composite z-score [3]	z-score [4]	composite z-score [5]	composite z-score [6]	composite z-score [7]	composite z-score [8]	composite z-score [9]	composite z-score [10]
COC(=O)C1=CC(c2ccc(CO)cc2)=CC(c2cccs2)N(Cc2cccc(OC(F)(F)F)c2)C=C1C(=O)OC (stereo not given)	1.49	-0.0873	0.428	0.939 (inactive)	0.945	1.26	-0.41	0.568	-0.0789	1.09
Cc1ccc([C@@H]2CC=C(C(=O)O)[C@H](c3ccccc3)N2S(=O)(=O)c2ccc(C)cc2)cc1	1.44	0.52	1.23	0.0744 (inactive)	1.24	0.78	-0.755	0.0604	-1.69	-0.575
N#Cc1ccc(NN2C(C(O)c3ccc(I)cc3)C=CC3C(=O)N(c4ccccc4)C(=O)C32)cc1 (stereo not given)	1.13	0.124	1.03	2.17 (inactive)	0.549	0.656	0.0977	0.421	-0.337	0.462
CCN1C(C)=C(C(=O)OC)[C@@H](c2ccccc2)N2C(=O)[C@@]3(C(=O)OC)O[C@@]12[C@@H]1C(=O)CCC[C@@H]13	0.604	-0.786	-1.31	-0.814 (inactive)	0.903	0.8	0.648	1.06	1.85	1.01
CCOC(=O)C[C@H]1[C@H](OC(=O)c2ccccc2-c2ccccc2)[C@@H](NC(=O)c2ccc(-c3ccccc3)cc2)c2cc(OCCCO)ccc2N1C(=O)Cc1ccc(OC)cc1	-0.0957	-0.394	-0.44	-0.288 (inactive)	0.295	-0.189	0.147	0.38	0.428	0.701
CO[C@H]1COC(=O)[C@H](C)NC(=O)CC=C[C@@H](C)[C@H](NS(=O)(=O)c2ccc(C)cc2)COC(=O)[C@@H](OCc2ccccc2)C=C[C@@H]1C	-0.189	-0.667	-0.97	-0.138 (inactive)	0.0808	0.258	0.286	0.512	1.37	0.51
COCCOC(=O)N1C(=O)[C@@]2(c3cc(C#CCNC(N)=O)ccc31)[C@H](c1ccc(OCCO)cc1)N1[C@H](c3ccccc3)[C@H](c3ccccc3)OC(=O)[C@H]1[C@@H]2C(=O)Nc1nc2ccccc2s1	0.337	0.997	0.88	0.0697 (inactive)	0.574	-0.289	0.0231	1.01	1	0.926
C=CC[C@]1(C(=O)O)N=C(c2ccc(OCCCO)cc2)O[C@H]1c1ccccc1	1.43	0.518	0.838	-0.893 (inactive)	-0.0023	-0.517	-1.13	-1.02	-0.968	0.654
CO[C@H]1COC(=O)[C@@H](Cc2ccccc2)NC(=O)[C@@H](C)COC(=O)CC=C[C@@H]1C	0.318	-0.63	-1.46	0.105 (inactive)	0.42	-0.0524	0.954	0.439	0.913	1.31
CC1=C([C@H](O)CCc2ccccc2)[C@H](CO)[C@@H]2C(=O)N(Cc3ccccc3)C(=O)[C@@H]2C1	0.0539	-0.264	-0.551	-0.46 (inactive)	0.27	-0.453	-0.176	0.785	0.28	0.317
COC(=O)[C@@]1(Cc2ccccc2N=[N+]=[N-])N=C(c2ccc(OCCCO)cc2)O[C@H]1c1ccccc1CN=[N+]=[N-]	1.16	0.733	0.771	1.07 (inactive)	0.468	0.393	-0.34	-0.0014	-0.304	1.13
C=CC(=O)O[C@@H](Cc1ccccc1)[C@H]1C2C=CCCC=C2CN1Cc1cccc(Cl)c1 (stereo not given in full)	-0.426	0.0657	0.502	-0.855 (inactive)	-0.281	-1.21	-0.506	-0.87	-0.143	1.11
CCCCCCc1nc(-c2cc(C)c(OC)c(C)c2)cc2c1[Si](C(C)C)(C(C)C)O[C@H]2c1ccccc1	-0.717	-0.268	0.122	0.399 (inactive)	-0.915	-0.849	-0.394	-0.677	-0.302	0.621
C#CCCCON=C1C[C@@H](O)[C@@H](O)[C@@H]2[C@@H]3C(=O)N(Cc4ccc5c(c4)OCO5)C(=O)[C@@H]3CC[C@H]12	0.419	-0.254	-0.463	-0.16 (inactive)	1.34	0.253	0.328	0.578	0.59	-0.345
O=C1C[C@@](C(=O)NC2CC2)(c2ccc([N+](=O)[O-])cc2)[C@@H](c2ccc(CO)cc2I)N1CC12CC3CC(CC(C3)C1)C2	0.841	-0.0788	-0.52	-1.11 (inactive)	1.23	0.968	0.282	0.991	0.266	-0.22
CCOC(=O)C[C@H]1[C@H](OC(=O)Cc2ccc3c(c2)OCO3)[C@@H](NC(=O)CC(C)C)c2cc(OCCCO)ccc2N1C(=O)c1ccccc1	0.899	-0.095	-0.533	-1.6 (inactive)	0.723	0.263	0.369	0.321	0.451	0.643
COC(=O)[C@H]1[C@@H]2COc3ccccc3[C@H]2N[C@H]1C(=O)OC	0.0829	-0.0995	0.0399	-0.685 (inactive)	0.348	0.332	0.261	0.327	0.0008	0.0992
